This note sets out measurements from PubChem BioAssay (NCI).

This is part of a sample that, as a whole, favours compounds with a hit. Of some 83,000 tested, about 20% had one in any assay.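 Values shown are percent growth following 48 h exposure of cells in 96-well plates to a single concentration of compound; below 10 was considered active.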 Unmarked numbers belong to inactive results. Calls of active or inactive are those of the source.

The subject of one experiment is MALME-3M melanoma. The experiment can be described thus: NCI-60 one-dose screen, 48 h (100 = growth as untreated, 0 = no growth, -100 = all killed). As to conditions: 10 µM unless noted.
For the compound `CCCCCCNc1cc(C)nc2ccc(OC)cc12`, the growth is 52.3%.

As for `Cc1ccc(C)c2c1C(=O)OC2=O`, the growth was 87.8%.

On to `CCN(CC)CCCNC(=O)c1ccc(N)cc1O`, for which the growth was 91.2%.

Consider `O=[N+]([O-])c1ccc(-c2cc3c(Nc4ccc(OCc5cccc(Cl)c5)c(Cl)c4)ncnc3s2)cc1`, for which the growth was 61.2%.

In the case of `COC(=O)Nc1nc2ccc(C(=O)C3CC3)cc2[nH]1`, the growth was 63.2%.

For `CCOC(=O)C(O)C(O)(c1ccccc1)c1ccccc1` (configuration not stated), the growth was 103%.

On to `N#Cc1cnn2c(-c3ccc(Cl)cc3)nc(NC3CC3)nc12`, for which the growth is 125%.

As to `O=C(C[C@@]1(O)C(=O)Nc2c(Cl)ccc(Cl)c21)c1ccc(C2CC2)cc1`, the growth is 41.9%.

Regarding `CN(CCC(=O)/C(=C\c1ccccc1)c1ccc(Cl)cc1)Cc1ccccc1`, the growth is 18%.

With `CC1=NN(c2cccc(Cl)c2)C(=O)/C1=C\c1cn(CC(O)CN2CCCCC2)c2ccccc12` (configuration not stated), the growth is 32.9%.

In the case of `O=C(NCOC(O)C(Cl)(Cl)Cl)NCOC(O)C(Cl)(Cl)Cl` (configuration not stated), the growth is 99.5%.

`O=[N+]([O-])c1ccccc1C(O)Cc1ccc2ccccc2n1` (configuration not stated): the growth was 89.6%.

As for `N#Cc1cnn2c(-c3ccc(Cl)cc3)nc(NCCc3ccccc3)nc12`, the growth is 111%.

With `CCOC(=O)C(=CNc1ccccc1[N+](=O)[O-])C(=O)OCC`, the growth is 115%.

Consider `Cc1ccc(NSc2ccccc2[N+](=O)[O-])cc1`, for which the growth was 44.9%.

Regarding `CN(C)CCC(O)(Cc1ccccc1)c1ccccc1` (configuration not stated), the growth was 114%.

For the compound `CCOc1cc(N)ccc1C(=O)NCCCN(CC)CC`, the growth was 96.3%.

As for `COc1ccc(-c2nnc(SCC(=O)NC3=NN=C(c4ccccc4)CS3)o2)cc1`, the growth is 105%.

For the compound `C#C[C@]1(O)CC[C@H]2[C@@H]3CC=C4c5sc(N=C(N)N)nc5CC[C@]4(C)[C@H]3CC[C@@]21C`, the growth was -76.2% (active).

`CCCCCCCCN(CCCCCCCC)C(=N)c1ccnc2ccccc12`: the growth was -78.5% (active).

Turning to `COc1cc(-c2ccc(N=Nc3c(O)c(C(=O)Nc4ccccc4OC)cc4ccccc34)c(OC)c2)ccc1N=Nc1c(O)c(C(=O)Nc2ccccc2OC)cc2ccccc12`, the growth was 90.6%.

As for `O=C1c2ccccc2C2(c3ccc(O)cc3)c3ccccc3Oc3cccc1c32` (configuration not stated), the growth is 66.4%.

In the case of `Cc1c(Cl)cccc1NS(=O)(=O)c1ccccc1`, the growth is 124%.

As for `CN(C)c1cnccn1`, the growth was 127%.

On to `Fc1ccc(Nc2nc3nonc3nc2Nc2ccc(F)cc2)cc1`, for which the growth was 1.97% (active).

With `Cc1nc2ccccc2c(/C=C/c2ccc(Cl)cc2)c1C(=O)/C=C/c1ccc(Cl)cc1`, the growth is -54.1% (active).

For the compound `Fc1ccc(Nc2nc(Nc3ccc(-c4nc5ccccc5[nH]4)cc3)c3cn[nH]c3n2)cc1`, the growth was 107%.

For the compound `Nc1ccc(-c2cc3c(Nc4ccc(OCc5cccc(F)c5)c(Cl)c4)ncnc3s2)cc1`, the growth was 42.1%.

Consider `O=[N+]([O-])c1ccc(-c2cc3c(Nc4ccc(Cl)c(C(F)(F)F)c4)ncnc3s2)cc1`, for which the growth was -22.8% (active).

Consider `O=[N+]([O-])c1ccc(-c2cc3c(Nc4ccc(Sc5nc6ccccc6s5)c(Cl)c4)ncnc3s2)cc1`, for which the growth was 62.9%.

Take `CCOC(=O)N1CCc2c(sc3c2C(=O)N[C@H](c2ccc(OC)cc2)N3)C1`: the growth is 96.7%.

For the compound `Cc1cn(C2CCCCC2)c(=O)[nH]c1=O`, the growth is 120%.

`Cc1csc(NC(=O)c2sc3nc(-c4cccs4)ccc3c2N)n1`: the growth was 99.6%.

With `Clc1ccc(-c2nc(NCCc3ccccc3)nc3c(NCCc4ccccc4)cnn23)cc1`, the growth was 96.8%.

Regarding `Cc1nc(C)c(-c2nn3c(-c4cccc(F)c4)nnc3s2)s1`, the growth was 111%.

Turning to `COc1ccc(-c2nnc(-c3ccc4c(c3)nc(-c3ccccc3)n4C3CCCCC3)o2)cc1`, the growth was 69.4%.

Consider `Cc1cc2c(F)c(Oc3ncnc(Nc4ccc(N5C[C@@H](C)N[C@@H](C)C5)cc4)c3C#N)cc(F)c2[nH]1`, for which the growth is 75%.

As for `CCN(CC)CCCNC(=O)c1ccc(N)cc1`, the growth is 94.3%.

The next experiment concerns MDA-MB-231 breast. Described as above. As to conditions: 10 µM unless noted.
Consider `CCCCCCNc1cc(C)nc2ccc(OC)cc12`, for which the growth is 69.6%.

For `Cc1ccc(C)c2c1C(=O)OC2=O`, the growth is 106%.

For the compound `CCN(CC)CCCNC(=O)c1ccc(N)cc1O`, the growth is 94.6%.

Take `O=[N+]([O-])c1ccc(-c2cc3c(Nc4ccc(OCc5cccc(Cl)c5)c(Cl)c4)ncnc3s2)cc1`: the growth is 81.6%.

With `COC(=O)Nc1nc2ccc(C(=O)C3CC3)cc2[nH]1`, the growth is 22.8%.

On to `CCOC(=O)C(O)C(O)(c1ccccc1)c1ccccc1` (configuration not stated), for which the growth was 94.4%.

For the compound `N#Cc1cnn2c(-c3ccc(Cl)cc3)nc(NC3CC3)nc12`, the growth was 101%.

In the case of `O=C(C[C@@]1(O)C(=O)Nc2c(Cl)ccc(Cl)c21)c1ccc(C2CC2)cc1`, the growth is 45%.

Consider `CN(CCC(=O)/C(=C\c1ccccc1)c1ccc(Cl)cc1)Cc1ccccc1`, for which the growth is 13%.

For `CC1=NN(c2cccc(Cl)c2)C(=O)/C1=C\c1cn(CC(O)CN2CCCCC2)c2ccccc12` (configuration not stated), the growth is 41.4%.

Take `O=C(NCOC(O)C(Cl)(Cl)Cl)NCOC(O)C(Cl)(Cl)Cl` (configuration not stated): the growth is 106%.

Regarding `Cc1nn(-c2ccccc2)c2c1C(c1ccc([N+](=O)[O-])cc1)C(C#N)=C(N)O2` (configuration not stated), the growth is 87.4%.

On to `O=[N+]([O-])c1ccccc1C(O)Cc1ccc2ccccc2n1` (configuration not stated), for which the growth is 68.3%.

On to `N#Cc1cnn2c(-c3ccc(Cl)cc3)nc(NCCc3ccccc3)nc12`, for which the growth is 87.5%.

In the case of `CCOC(=O)C(=CNc1ccccc1[N+](=O)[O-])C(=O)OCC`, the growth was 98.6%.

As to `Cc1ccc(NSc2ccccc2[N+](=O)[O-])cc1`, the growth is 53.7%.

In the case of `CN(C)CCC(O)(Cc1ccccc1)c1ccccc1` (configuration not stated), the growth is 108%.

As for `CCOc1cc(N)ccc1C(=O)NCCCN(CC)CC`, the growth was 93.2%.

For the compound `COc1ccc(-c2nnc(SCC(=O)NC3=NN=C(c4ccccc4)CS3)o2)cc1`, the growth was 91.5%.

As to `C#C[C@]1(O)CC[C@H]2[C@@H]3CC=C4c5sc(N=C(N)N)nc5CC[C@]4(C)[C@H]3CC[C@@]21C`, the growth was -45.4% (active).

In the case of `CCCCCCCCN(CCCCCCCC)C(=N)c1ccnc2ccccc12`, the growth was -77.2% (active).

In the case of `COc1cc(-c2ccc(N=Nc3c(O)c(C(=O)Nc4ccccc4OC)cc4ccccc34)c(OC)c2)ccc1N=Nc1c(O)c(C(=O)Nc2ccccc2OC)cc2ccccc12`, the growth is 76.2%.

On to `O=C1c2ccccc2C2(c3ccc(O)cc3)c3ccccc3Oc3cccc1c32` (configuration not stated), for which the growth was 21.8%.

`Cc1c(Cl)cccc1NS(=O)(=O)c1ccccc1`: the growth is 102%.

As to `CN(C)c1cnccn1`, the growth is 72.4%.

With `Fc1ccc(Nc2nc3nonc3nc2Nc2ccc(F)cc2)cc1`, the growth was -20.5% (active).

Take `Cc1nc2ccccc2c(/C=C/c2ccc(Cl)cc2)c1C(=O)/C=C/c1ccc(Cl)cc1`: the growth was -34.1% (active).

On to `Fc1ccc(Nc2nc(Nc3ccc(-c4nc5ccccc5[nH]4)cc3)c3cn[nH]c3n2)cc1`, for which the growth is 22.2%.

In the case of `Nc1ccc(-c2cc3c(Nc4ccc(OCc5cccc(F)c5)c(Cl)c4)ncnc3s2)cc1`, the growth is 13.4%.

Consider `O=[N+]([O-])c1ccc(-c2cc3c(Nc4ccc(Cl)c(C(F)(F)F)c4)ncnc3s2)cc1`, for which the growth was 5.95% (active).

Regarding `O=[N+]([O-])c1ccc(-c2cc3c(Nc4ccc(Sc5nc6ccccc6s5)c(Cl)c4)ncnc3s2)cc1`, the growth was 29.2%.

`CCOC(=O)N1CCc2c(sc3c2C(=O)N[C@H](c2ccc(OC)cc2)N3)C1`: the growth was 104%.

Regarding `Cc1cn(C2CCCCC2)c(=O)[nH]c1=O`, the growth was 103%.

As to `Cc1csc(NC(=O)c2sc3nc(-c4cccs4)ccc3c2N)n1`, the growth was 93.4%.

For the compound `Clc1ccc(-c2nc(NCCc3ccccc3)nc3c(NCCc4ccccc4)cnn23)cc1`, the growth was 92.1%.

For the compound `Cc1nc(C)c(-c2nn3c(-c4cccc(F)c4)nnc3s2)s1`, the growth is 107%.

For the compound `COc1ccc(-c2nnc(-c3ccc4c(c3)nc(-c3ccccc3)n4C3CCCCC3)o2)cc1`, the growth was 72.9%.

As to `Cc1cc2c(F)c(Oc3ncnc(Nc4ccc(N5C[C@@H](C)N[C@@H](C)C5)cc4)c3C#N)cc(F)c2[nH]1`, the growth is -0.722% (active).

In the case of `CCN(CC)CCCNC(=O)c1ccc(N)cc1`, the growth is 104%.
